# Data as given in PubChem BioAssay.
# Active and inactive are the calls of the source. Unless noted, no rule for the calls is given here.
# Key:
# [1] = compound effects on lung adenocarcinoma cell viability – A549, calcein-AM fluorescence, 48 h, basal, profiling panel (AID 1162); settings: higher = more signal; also: test concentration not given here
# [2] = compound effects on differentiated 3T3-L1 adipocyte viability – cell-based, 3T3-L1 adipocytes, calcein-AM fluorescence, 48 h, basal, profiling panel (AID 1163); settings: 3T3-L1 adipocytes viability, higher = more signal; also: test concentration not given here
# [3] = compound effects on hepatocellular carcinoma cell viability – HepG2, calcein-AM fluorescence, 48 h, basal, profiling panel (AID 1164); settings: higher = more signal; also: test concentration not given here
# [4] = compound effects on multiple myeloma cell viability – MM1S, calcein-AM fluorescence, 48 h, basal, profiling panel (AID 1165); settings: higher = more signal;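 also: viability of MM1S multiple myeloma cells under basal unstimulated conditions; test concentration not given here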
# [5] = calcein-AM signal in unstimulated myeloma cells – cell-based, calcein-AM fluorescence, 48 h, PK04 Diversity Set, profiling panel (AID 1166); settings: RPMI8226 myeloma viability, higher = more signal;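 also: cells grown under basal conditions without added stimulus; test concentration not given here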
# [6] = JC-1 mitochondrial signal, unstimulated HepG2 cells – cell-based, JC-1 fluorescence, 24 h, 100 nL compound, profiling panel (AID 1167); settings: HepG2 mitochondrial potential, higher = more signal; also: test concentration not given here
# [7] = JC-1 mitochondrial signal, unstimulated adipocytes – cell-based, JC-1 fluorescence, 3T3-L1 adipocytes, 24 h, 100 nL compound, profiling panel (AID 1168); settings: JC-1 mitochondrial fluorescence, higher = more signal, called active from +8 up or from −8 down; also: test concentration not given here
# [8] = JC-1 mitochondrial signal, unstimulated myeloma cells – cell-based, JC-1 fluorescence, RPMI8226, 24 h, 100 nL compound, profiling panel (AID 1169); settings: JC-1 mitochondrial potential fluorescence, higher = more signal; also: test concentration not given here
# [9] = JC-1 mitochondrial signal, unstimulated MM1S myeloma – cell-based, JC-1 fluorescence, 24 h, 100 nL compound, profiling panel (AID 1170); settings: MM1S mitochondrial potential, higher = more signal; also: test concentration not given here
# [10] = resazurin metabolic signal in A549 cells – cell-based, resazurin fluorescence, 24 h, PK04 Diversity Set, profiling panel (AID 1171); settings: A549 viability, higher = more signal, called active from +8 up or from −8 down; also: test concentration not given here
# [11] = resazurin metabolic signal in HepG2 cells – cell-based, resazurin fluorescence, 24 h, PK04 Diversity Set, profiling panel (AID 1172); settings: HepG2 viability, higher = more signal; also: test concentration not given here
# [12] = budding yeast growth changes without added modifier – OD600, strain BY4716, 24 h, basal condition, primary screen (AID 1173); settings: S. cerevisiae BY4716 growth, OD600, 24 h; higher = more signal, called active from +8 up or from −8 down
# [13] = viability profiling in MM1S myeloma cells – cell-based, resazurin fluorescence, basal, 24 h, PK04 Diversity Set, profiling panel (AID 1174); settings: higher = more signal, called active from +8 up or from −8 down; also: test concentration not given here
# [14] = target: Dihydroorotate dehydrogenase (quinone), mitochondrial (Plasmodium falciparum (isolate 3D7)) (UniProt Q08210); test: inhibition of P. falciparum DHODH – biochemical, C-terminal His tag, absorbance 600 nm, primary screen (AID 1175); settings: PfDHODH enzyme, DCIP absorbance 600 nm; higher = more signal, called active from +8 up or from −8 down;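 also: recombinant parasite enzyme with a five histidine tag at its C terminus; test concentration not given here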
# [15] = inhibition of PAO1 biofilm formation – strain PAO1, LB-PBS medium, absorbance 600 nm, primary screen (AID 1176); also: test concentration not given here; settings: P. aeruginosa PAO1 growth/biofilm, A600, 12 h; higher = more signal
# [16] = growth modulation of vineyard yeast isolate – strain RM11-1a, OD600, basal, 24 h, primary screen (AID 1177);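 also: cultures grown under basal conditions with no added stressor; test concentration not given here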; settings: S. cerevisiae RM11-1a growth, OD600, 24 h; higher = more signal, called active from +8 up or from −8 down
# [17] = growth of efflux-deficient E. coli DRC39 – strain DRC39, OD650, 24 h, E. coli filamentation inducers, primary screen (AID 1178);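 also: growth measured as culture turbidity by optical density at 650 nm; test concentration not given here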; settings: E. coli DRC39 acrAB, higher = more signal, called active from +8 up or from −8 down
# [18] = growth of efflux-deficient E. coli DRC39 – strain DRC39, OD650, 48 h, E. coli filamentation inducers, primary screen (AID 1179);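 also: screen aims at cell division blockers that make cells filament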; settings: E. coli DRC39 delta-acrAB growth, higher = more signal, called active from +8 up or from −8 down
# [19] = viability profiling in RPMI8226 myeloma cells – cell-based, resazurin fluorescence, basal, 24 h, PK04 Diversity Set, profiling panel (AID 1180); settings: higher = more signal;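 also: RPMI8826 multiple myeloma cell line at 5000 cells per well; test concentration not given here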
# [20] = target: E3 ubiquitin-protein ligase XIAP (Homo sapiens) (UniProt P98170); test: small molecules binding XIAP protein – biophysical, small-molecule microarray, fluorescence 635 nm, primary screen (AID 1181); settings: higher = more signal;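 also: score merges 667 nm emission and signal to noise over triplicate slides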
# Chain of E3 ubiquitin-protein ligase XIAP (Homo sapiens) (P98170 whole entry, looked up): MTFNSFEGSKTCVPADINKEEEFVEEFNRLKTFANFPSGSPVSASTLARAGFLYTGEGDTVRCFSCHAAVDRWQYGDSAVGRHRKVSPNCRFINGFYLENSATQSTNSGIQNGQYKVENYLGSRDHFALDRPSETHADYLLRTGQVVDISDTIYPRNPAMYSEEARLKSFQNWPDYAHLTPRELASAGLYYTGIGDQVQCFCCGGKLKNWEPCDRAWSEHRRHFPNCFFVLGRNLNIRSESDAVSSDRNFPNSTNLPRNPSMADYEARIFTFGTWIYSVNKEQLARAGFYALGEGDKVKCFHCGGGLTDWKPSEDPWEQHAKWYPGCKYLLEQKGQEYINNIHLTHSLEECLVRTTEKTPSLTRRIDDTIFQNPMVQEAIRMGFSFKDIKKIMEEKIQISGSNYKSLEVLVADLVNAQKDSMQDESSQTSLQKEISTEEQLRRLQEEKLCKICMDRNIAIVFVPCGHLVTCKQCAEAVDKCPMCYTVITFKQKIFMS
# Chain of Dihydroorotate dehydrogenase (quinone), mitochondrial (Plasmodium falciparum (isolate 3D7)) (Q08210 whole entry, looked up): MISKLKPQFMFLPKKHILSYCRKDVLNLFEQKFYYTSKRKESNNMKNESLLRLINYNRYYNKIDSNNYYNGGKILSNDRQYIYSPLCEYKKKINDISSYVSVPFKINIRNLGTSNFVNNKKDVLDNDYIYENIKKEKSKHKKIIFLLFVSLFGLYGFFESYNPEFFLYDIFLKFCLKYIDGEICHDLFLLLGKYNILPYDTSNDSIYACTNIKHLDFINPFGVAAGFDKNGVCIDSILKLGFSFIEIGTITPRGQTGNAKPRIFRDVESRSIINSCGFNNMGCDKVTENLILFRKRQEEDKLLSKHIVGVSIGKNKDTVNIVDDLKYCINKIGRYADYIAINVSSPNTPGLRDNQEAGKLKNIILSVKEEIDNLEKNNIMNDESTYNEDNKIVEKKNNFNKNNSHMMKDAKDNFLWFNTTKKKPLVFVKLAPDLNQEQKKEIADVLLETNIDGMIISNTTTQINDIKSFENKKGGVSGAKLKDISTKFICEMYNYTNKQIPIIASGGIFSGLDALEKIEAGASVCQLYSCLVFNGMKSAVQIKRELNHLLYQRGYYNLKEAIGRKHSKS
SMILES,z-score [1],z-score [2],z-score [3],z-score [4],z-score [5],z-score [6],z-score [7],z-score [8],z-score [9],z-score [10],z-score [11],z-score [12],z-score [13],composite z-score [14],z-score [15],z-score [16],z-score [17],z-score [18],z-score [19],composite z-score [20]
CO[C@H]1COC(=O)[C@H](C)COC(=O)[C@H](C)NC(=O)CC=C[C@H]1C,-0.0718,0.996,-0.248,0.0627,0.286,0.708,0.475 (inactive),-0.218,1.3,0.724 (inactive),0.377,-1.32 (inactive),1.13 (inactive),0.0315 (inactive),-0.826 (inactive),-0.419 (inactive),0.91 (inactive),-0.193 (inactive),1.03,-0.0525
C[C@@H](c1ccccc1)N1C(=O)[C@H]2[C@H]3[C@H](O)[C@H](O)CC(=NNC(=O)OCc4ccccc4)[C@@H]3CC[C@H]2C1=O,-0.18,-0.506,-0.468,0.399,-0.253,-0.604,-0.762 (inactive),0.102,-0.998,-0.427 (inactive),-0.289,0.862 (inactive),-0.465 (inactive),-0.594 (inactive),-0.155 (inactive),-0.396 (inactive),0.288 (inactive),0.476 (inactive),-0.158,-0.0749
CCOC(=O)[C@H](Cc1ccccc1)NC(=O)CCC1CC(OC(=O)NCc2ccc3c(c2)OCO3)CC2(CCCC(COC(=O)NCCCN3CCCC3=O)O2)O1 (stereo not given in full),0.0325,0.484,-0.152,-0.59,-1.6,1.97,-0.654 (inactive),0.517,0.547,0.529 (inactive),0.557,-0.547 (inactive),0.913 (inactive),-0.59 (inactive),-0.801 (inactive),-0.012 (inactive),-0.131 (inactive),0.186 (inactive),1.36,-0.124
CCOC(=O)CCN1C(=O)[C@H]2[C@H]3[C@H](O)[C@H](O)CC(=NO[C@@H]4O[C@H](CO)[C@@H](O)[C@H](O)[C@H]4O)[C@@H]3CC[C@H]2C1=O,0.816,-0.0641,1.19,-0.269,0.238,-0.0782,-0.0421 (inactive),0.577,-1.45,-0.765 (inactive),-0.901,-1.4 (inactive),-0.481 (inactive),-0.451 (inactive),0.48 (inactive),-0.445 (inactive),0.225 (inactive),0.79 (inactive),-0.634,-0.0125
COc1cccc([C@H](O)Cn2cc(-c3ccc(CON=C(C)C)cc3)nn2)c1,0.445,-0.374,0.206,1.22,0.157,-0.803,0.706 (inactive),-0.0682,-0.544,-0.409 (inactive),-0.262,-0.377 (inactive),-0.307 (inactive),-0.217 (inactive),0.475 (inactive),-0.47 (inactive),0.419 (inactive),0.291 (inactive),-0.0501,-0.167
C#CCCCON=C1[C@H]2CCn3c(=O)n(Cc4cc5c(cc4Cl)OCO5)c(=O)n3[C@H]2[C@H](O)[C@@H]2O[C@H]12,0.328,-0.237,0.484,-0.0822,0.644,-0.663,-1.1 (inactive),-0.123,0.00911,-0.188 (inactive),-0.242,0.606 (inactive),-0.16 (inactive),0.605 (inactive),-0.106 (inactive),0.432 (inactive),0.313 (inactive),-0.506 (inactive),0.0334,-0.168
CC(C)(C)N1C(=O)[C@H]2[C@H]3[C@H](O)[C@H](O)CC(=NOC[C@@H](O)COCc4ccco4)[C@H]3CC[C@H]2C1=O,-0.0309,0.676,0.082,0.406,-0.139,-0.368,0.856 (inactive),-0.631,-0.914,-0.679 (inactive),-0.488,0.262 (inactive),-0.622 (inactive),0.748 (inactive),-0.0606 (inactive),0.0001 (inactive),-0.0207 (inactive),-0.149 (inactive),-0.583,-0.334
CC(C)[C@H](NC(=O)OC(C)(C)C)[C@@H](O)CC(=O)C(C)(C)C,-0.0305,-1.02,0.483,0.514,-0.0779,0.136,-0.148 (inactive),-0.988,-1.13,-0.242 (inactive),0.365,0.289 (inactive),-0.809 (inactive),0.525 (inactive),0.593 (inactive),0.942 (inactive),0.599 (inactive),0.311 (inactive),-0.816,-0.111
CCOC(=O)[C@H](CC(C)C)NC(=O)CCC1CC(OC(=O)NCc2ccc3c(c2)OCO3)CC2(CCCC(COC(=O)NCc3ccccc3)O2)O1 (stereo not given in full),-0.547,-0.654,-1.38,-3.45,-1.58,-0.439,0.195 (inactive),0.0575,0.277,1.06 (inactive),1.32,0.918 (inactive),0.624 (inactive),-0.047 (inactive),-0.282 (inactive),1.26 (inactive),0.533 (inactive),-0.0559 (inactive),0.836,0.0727
